Compound activity as filed in PubChem BioAssay.
ADAM17 inh = ADAM17 inhibition, QFRET primary screen; P78536; recombinant ADAM17, EDANS/DABCYL FRET peptide cleavage; inhibition, % at 6.95 µM; 0.83% of 370,000 active;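 active = inhibition above the mean of compounds lying between control limits plus 3 SD, set per campaign, cut at about 8.5% in these data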;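 note: 0% = DMSO-only wells as the low control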
ADAM10 inh = inhibits human ADAM10 | O14672 | recombinant ADAM10, EDANS/DABCYL FRET peptide cleavage, 3 h | inhibition, % at 7 µM | 0.62% of 370,000 active | AID 720582;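 active = inhibition above a per-campaign cutoff equal to the mean of compounds falling between control-based bounds plus 3 SD, cut at about 20% in these data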;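 note: 0% = DMSO wells while the 100% control is not disclosed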
HGIII-sPLA2 inh = Inhibits HGIII-sPLA2 liposome hydrolysis, primary screen | 0.56% of 370,000 active | Q9NZ20 | inhibition, % at 12.2 µM | QFRET BODIPY PC-A2 liposome hydrolysis, fluorescence;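 active = inhibition above mean plus 3 SD of compounds lying within the high and low control bounds, cut at about 19% in these data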;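 note: 0% = median of test compound wells and 100% = no enzyme DMSO wells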
proKLK7 act = activates the human kallikrein-7 zymogen; P49862; AID 652039; activation, % at 7 µM; purified proKLK7, EDANS-DABCYL substrate fluorescence; 100% is mature enzyme control, 0% vehicle; 0.9% of 370,000 active;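 active = activation above the mean of all tested compounds plus 3 SD, computed per campaign excluding outliers beyond control limits, cut at about 13% in these data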
NRP1-CendR mod = alters CendR peptide binding to human NRP-1 | 0.85% of 360,000 active | AID 602438 | O14786 | inhibition, % at 25 µM | FAM-RPARPAR peptide binding to NRP-1, fluorescence polarization;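 active = inhibition or corrected inhibition above about 18%, plus a signal ratio from 0.5 to 1.5, limit read from the data, passing the limit was not always enough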
Target sequence (O14786 whole entry, looked up): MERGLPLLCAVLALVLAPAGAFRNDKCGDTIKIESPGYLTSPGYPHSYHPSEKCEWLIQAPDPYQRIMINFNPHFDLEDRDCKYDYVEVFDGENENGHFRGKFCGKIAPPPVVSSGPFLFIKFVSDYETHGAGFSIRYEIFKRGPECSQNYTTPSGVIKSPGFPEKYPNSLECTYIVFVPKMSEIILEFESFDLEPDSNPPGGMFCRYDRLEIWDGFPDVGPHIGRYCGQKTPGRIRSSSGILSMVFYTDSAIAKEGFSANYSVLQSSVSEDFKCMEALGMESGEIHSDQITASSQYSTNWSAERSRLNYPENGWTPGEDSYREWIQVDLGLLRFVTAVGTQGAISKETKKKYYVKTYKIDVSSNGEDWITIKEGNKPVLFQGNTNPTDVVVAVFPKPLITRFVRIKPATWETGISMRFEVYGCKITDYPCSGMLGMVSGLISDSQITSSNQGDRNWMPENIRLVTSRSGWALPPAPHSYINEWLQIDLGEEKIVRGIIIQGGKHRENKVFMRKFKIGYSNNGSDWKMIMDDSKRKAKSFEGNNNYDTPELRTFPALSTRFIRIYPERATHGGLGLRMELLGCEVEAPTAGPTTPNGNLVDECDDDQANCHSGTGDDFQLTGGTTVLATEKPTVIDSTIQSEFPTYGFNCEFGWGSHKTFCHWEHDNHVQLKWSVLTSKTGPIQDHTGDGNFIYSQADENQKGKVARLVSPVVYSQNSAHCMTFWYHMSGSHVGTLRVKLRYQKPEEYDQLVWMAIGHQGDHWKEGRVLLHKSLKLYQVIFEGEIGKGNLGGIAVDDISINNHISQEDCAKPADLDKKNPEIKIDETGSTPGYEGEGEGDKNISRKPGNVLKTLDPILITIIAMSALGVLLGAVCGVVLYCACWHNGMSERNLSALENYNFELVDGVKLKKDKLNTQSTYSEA
KLK7 act conf = confirmation of human kallikrein-7 zymogen activators. shares compounds with proKLK7 act. purified proKLK7, EDANS-DABCYL substrate fluorescence; scaled: vehicle 0, mature enzyme 100. activation, % at 7 µM. 68% of 3,200 active;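 active = activation, as change over the incubation, above the mean of all tested compounds plus 3 SD, cut at about 13% in these data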
EDANS-DABCYL int = counter-screen for kallikrein-7 activators: EDANS-DABCYL optical interference. 80% of 3,200 active. shares compounds with proKLK7 act. AID 686952. EDANS-DABCYL substrate fluorescence interference, no enzyme, 4 h; solvent 0%, active enzyme control 100%. activation, % at 7 µM;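 active = activation above the all-compound mean plus 3 SD, ignoring values outside control-based bounds, cut at about 4.8% in these data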;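 note: value is the 4 h activation minus the activation read at time zero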
Starred values were filed as active, the others as inactive. In the library only some 3.4% were active in any assay of this set; here they are far more common.

COc1cc2ccc(=O)oc2c(O)c1OCC=C(C)C was read as ADAM17 inh -50, ADAM10 inh -134, HGIII-sPLA2 inh 2, proKLK7 act 148*, NRP1-CendR mod 7, KLK7 act conf 152* and EDANS-DABCYL int 151*.
`CCCN1CCN(CCCNC(=O)c2cc3c(s2)-c2ccccc2OC3)CC1` gave ADAM17 inh inactive, ADAM10 inh inactive, HGIII-sPLA2 inh -10, proKLK7 act 38*, NRP1-CendR mod -6, KLK7 act conf 71* and EDANS-DABCYL int 76*.
`Nc1ccc2c(c1)nnn2-c1ccccc1` gave ADAM17 inh -166, ADAM10 inh inactive, HGIII-sPLA2 inh 7, proKLK7 act 31*, NRP1-CendR mod 5, KLK7 act conf 45* and EDANS-DABCYL int 44*.
Screening Cc1cc(=O)[nH]c(SCc2nc3ncccn3c2Br)n1 returned ADAM17 inh -300, ADAM10 inh inactive, HGIII-sPLA2 inh 10, proKLK7 act 29*, NRP1-CendR mod 15, KLK7 act conf 12 and EDANS-DABCYL int 15*.
For CCc1cc(=O)[nH]c(-n2[nH]c(-c3ccccc3)cc2=O)n1 the results were ADAM17 inh -6, ADAM10 inh -7, HGIII-sPLA2 inh -3, proKLK7 act 0 and NRP1-CendR mod 4.
`CCN(c1ccc(OCC(=O)OCC(=O)c2c(N)n(C)c(=O)n(C)c2=O)cc1)S(=O)(=O)c1ccccc1` gave ADAM17 inh -2, ADAM10 inh 0, HGIII-sPLA2 inh 7, proKLK7 act 1 and NRP1-CendR mod 1.
Cc1cccc(-c2cnc3cccnn23)c1 was read as ADAM17 inh -243, ADAM10 inh inactive, HGIII-sPLA2 inh 0, proKLK7 act 34*, NRP1-CendR mod 0, KLK7 act conf 27* and EDANS-DABCYL int 35*.
Screening CCOC(=O)N1CCC(N2C(=O)c3ccccc3C2Nc2ccc3c(C)cc(=O)oc3c2)CC1 (stereo unspecified) returned ADAM17 inh inactive, ADAM10 inh inactive, HGIII-sPLA2 inh -8, proKLK7 act 36*, NRP1-CendR mod -14, KLK7 act conf -142 and EDANS-DABCYL int -142.
CC(COc1ccc(S(C)(=O)=O)cc1)CN1CCC(C(O)(c2ccccc2)c2ccccc2)CC1 (stereo unspecified) was read as ADAM17 inh -3, ADAM10 inh -7, HGIII-sPLA2 inh -27 and proKLK7 act 1.
`CC1CCCCN1Cc1c(O)ccc2c(=O)c(-c3ccc(Cl)cc3)coc12` (stereo unspecified) gave ADAM17 inh -271, ADAM10 inh inactive, HGIII-sPLA2 inh -1, proKLK7 act 17*, NRP1-CendR mod 0, KLK7 act conf 27* and EDANS-DABCYL int 26*.
For O=C(NCc1ccccc1)c1cc2ccc(O)cc2oc1=O the results were ADAM17 inh inactive, ADAM10 inh inactive, HGIII-sPLA2 inh -12, proKLK7 act 58*, NRP1-CendR mod -3, KLK7 act conf 69* and EDANS-DABCYL int 71*.
Screening CC(=O)c1ccc(N2CCN(S(=O)(=O)c3cc4c(cc3C)NC(=O)CO4)CC2)cc1 returned ADAM17 inh -5, ADAM10 inh -1, HGIII-sPLA2 inh 8, proKLK7 act 20*, NRP1-CendR mod -4, KLK7 act conf 11 and EDANS-DABCYL int 8.1*.
For CCc1cc2c(=O)c(-c3nc4ccccc4n3C)c(C)oc2c(CN(CC)CC)c1O the results were ADAM17 inh -126, ADAM10 inh -357, HGIII-sPLA2 inh 1, proKLK7 act 16*, NRP1-CendR mod -10, KLK7 act conf 11 and EDANS-DABCYL int 11*.
Screening CN1CCN(Cc2c(O)ccc3cc(Br)ccc23)CC1 returned ADAM17 inh -5, ADAM10 inh -6, HGIII-sPLA2 inh -32 and proKLK7 act -1.
Screening CSc1scc2c1-c1nc(SCC(=O)C(C)(C)C)ncc1CC2 returned ADAM17 inh -171, ADAM10 inh -408, HGIII-sPLA2 inh 1, proKLK7 act -7 and NRP1-CendR mod 17.
Screening CCOc1ccc(C(=O)NCc2ccccn2)cc1 returned NRP1-CendR mod 12.
`CC(C)=CCn1c2ccc(NC(=O)NCc3ccc(F)cc3)cc2c(=O)n1C` gave ADAM17 inh inactive, ADAM10 inh inactive, HGIII-sPLA2 inh 3, proKLK7 act 18*, NRP1-CendR mod -4, KLK7 act conf 3 and EDANS-DABCYL int -1.
Screening c1ccc2c(c1)NC(c1ccncc1)n1c-2nc2ccccc21 (stereo unspecified) returned ADAM17 inh inactive, ADAM10 inh inactive, HGIII-sPLA2 inh 1, proKLK7 act 29*, NRP1-CendR mod 1, KLK7 act conf 0 and EDANS-DABCYL int 3.
Cc1ccc(CNC(=O)O[C@H]2CC[C@@]34CCCN3C(=O)CCC[C@H]4C2)o1 was read as ADAM17 inh -5, ADAM10 inh -3 and HGIII-sPLA2 inh 2.
CC[C@]12c3[nH]c4cc(-c5ccco5)ccc4c3CCN1C(=O)[C@@H](CC(=O)NCCCOC)C[C@@H]2C(=O)N1CCN(C(=O)C2CC2)CC1 was read as ADAM17 inh -303, ADAM10 inh inactive, HGIII-sPLA2 inh -13, proKLK7 act 89*, NRP1-CendR mod -18, KLK7 act conf 81* and EDANS-DABCYL int 94*.
Screening Cc1ccc(/C=N/N2CCN(Cc3ccccc3)CC2)cc1 returned ADAM17 inh -5, ADAM10 inh 4, HGIII-sPLA2 inh 3, proKLK7 act -1 and NRP1-CendR mod -3.
`O=C(O)c1cc2ccccc2cn1` gave ADAM17 inh -2, ADAM10 inh -9, HGIII-sPLA2 inh -5, proKLK7 act 0 and NRP1-CendR mod -11.
`Cc1ccc(Cn2c(=S)[nH]c3ccc(N4CCOCC4)cc3c2=O)o1` gave ADAM17 inh -35, ADAM10 inh -187, HGIII-sPLA2 inh 1, proKLK7 act 45*, NRP1-CendR mod -3, KLK7 act conf 101* and EDANS-DABCYL int 105*.
Screening Cc1cccc[n+]1CC(=O)/C=C1\N(C)c2ccccc2C1(C)C returned ADAM17 inh 4, ADAM10 inh 2, HGIII-sPLA2 inh 1, proKLK7 act -1 and NRP1-CendR mod -28.
`Cc1ccccc1Cn1cc(COC(=O)Nc2ccc(F)cc2)nn1` gave ADAM17 inh 1, ADAM10 inh 10, HGIII-sPLA2 inh -13 and proKLK7 act 0.
For Cc1cnc(-c2nnc(N(C)C(=O)C3CCOC3)s2)cn1 (stereo unspecified) the results were ADAM17 inh -40, ADAM10 inh -122, HGIII-sPLA2 inh 6, proKLK7 act 31*, NRP1-CendR mod -1, KLK7 act conf 43* and EDANS-DABCYL int 46*.
